Laboratory results as given in PubChem BioAssay AID651791 (National Center for Advancing Translational Sciences (NCATS), 2012).
Inconclusive results are not listed. Activity calls are given as the source filed them. Calls follow the shape of the dose curve; as a rule, active = well fitted inhibition curve with a large enough effect; inconclusive = small, poorly fitted or top-dose-only effect; inactive = no such curve, though single readings can be large or run the other way.

Experiment: InCell qHTS Assay for Inhibitors of the mTORC1 Signaling Pathway in MEF (Tsc2-/-, p53-/-) Cells: Hit Validation;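 also: phospho-S6 Ser235/236 signal normalized to propidium iodide cell count per well; nearly all actives have a fitted effect of over 75% in size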
Conditions: phospho-rpS6 immunofluorescence, 24 h; activity change, negative = inhibition: at 38.3 µM (top of the series)
Potency is read from the fitted curve at half-maximal effect.

**Q.** For `CC(C)(C)C(=O)Nc1ccc(-c2nc3ccc(NC(=O)C(C)(C)C)cc3[nH]2)cc1`, which activity change, negative = inhibition is on record?
**A.** The activity change, negative = inhibition was -27%.

**Q.** For `CCN1CCN(C(=O)Cn2ncc3c4ccccc4n(Cc4c(C)cc(C)cc4C)c3c2=O)CC1`, which activity change, negative = inhibition is on record?
**A.** Its activity change, negative = inhibition is -100%.

**Q.** With `CCOC(=O)C1=C(CN2CCN(c3cc(C)ccc3C)CC2)NC(=O)NC1c1ccc(Cl)cc1` (configuration not stated) as the compound, how does the activity change, negative = inhibition read?
**A.** Its activity change, negative = inhibition is -100%.

**Q.** With `COc1ccc2c(c1)CC(C(=O)Nc1cc(Cl)ccc1C)CO2` (configuration not stated) as the compound, how does the activity change, negative = inhibition read?
**A.** Its activity change, negative = inhibition is -100%.

**Q.** With `COc1ccc(CCNC(=O)c2ccc3c(c2)N(Cc2ccccc2)CCS3)cc1OC` as the compound, how does the activity change, negative = inhibition read?
**A.** Its activity change, negative = inhibition is -100%.

**Q.** With `Cc1ccc(-c2nnc(C3CCN(S(=O)(=O)c4ccc(C)c(C)c4)CC3)o2)cc1` as the compound, how does the activity change, negative = inhibition read?
**A.** The activity change, negative = inhibition was -100%.

**Q.** With `CCS(=O)(=O)c1oc(-c2ccc(F)cc2)nc1S(=O)(=O)c1ccc(Br)cc1` as the compound, how does the Potency read?
**A.** The Potency was 3.69 µM (active).

**Q.** Which activity change, negative = inhibition does the source give for `CCn1c(CC2C(=O)N(C)c3ccc(Br)cc32)nc2ccccc2c1=O` (configuration not stated) here?
**A.** The activity change, negative = inhibition was -100%.

**Q.** For `CN(C(=O)CSc1nc2ccc(NC(=O)COc3ccc(F)cc3)cc2s1)c1ccccc1`, which activity change, negative = inhibition is on record?
**A.** The activity change, negative = inhibition was -100%.

**Q.** Which activity change, negative = inhibition does the source give for `Cc1ccc(NC(=O)CSc2ccc(-c3ccccn3)nn2)cc1F` here?
**A.** The activity change, negative = inhibition was -100%.

**Q.** For `CCOC(=O)c1cnc2ccc(OC)cc2c1NCCc1ccccc1`, which activity change, negative = inhibition is on record?
**A.** Its activity change, negative = inhibition is -100%.

**Q.** Which activity change, negative = inhibition does the source give for `Cc1cccc(NC(=O)c2c(NC(=O)C(F)(F)F)sc3c2CCCCC3)c1` here?
**A.** Its activity change, negative = inhibition is -100%.

**Q.** Which activity change, negative = inhibition does the source give for `Cc1cccc(N2CCN(C(=O)C3CCN(C(=O)c4cc5sccc5n4C)CC3)CC2C)c1` (configuration not stated) here?
**A.** The activity change, negative = inhibition was -100%.

**Q.** With `Cc1c(C(=O)Nc2ccc(F)cc2F)nnn1-c1ccccc1Br` as the compound, how does the activity change, negative = inhibition read?
**A.** The activity change, negative = inhibition was -100%.

**Q.** For `COc1cccc(/C=C(\C#N)c2nc3ccc(C)cc3[nH]2)c1`, which activity change, negative = inhibition is on record?
**A.** Its activity change, negative = inhibition is -100%.

**Q.** With `CCOc1cc(C2CC(=O)Nc3cc4c(cc32)OCCO4)ccc1O` (configuration not stated) as the compound, how does the activity change, negative = inhibition read?
**A.** The activity change, negative = inhibition was -100%.

**Q.** Which Potency does the source give for `CC1CCN(S(=O)(=O)c2ccc(C(=O)Nc3sc4c(c3C(N)=O)CC(C)(C)NC4(C)C)cc2)CC1` here?
**A.** The Potency was 14.7 µM (active).

**Q.** With `CCOc1ccc(S(=O)(=O)N(C(=O)c2ccncc2)c2ccc3oc(C)c(C(=O)OC)c3c2)cc1` as the compound, how does the activity change, negative = inhibition read?
**A.** Its activity change, negative = inhibition is -100%.

**Q.** Which activity change, negative = inhibition does the source give for `CCOC(=O)N1CCN(Cc2nc3cc(NC(=O)C(C)C)ccc3n2C(C)C)CC1` here?
**A.** Its activity change, negative = inhibition is -100%.

**Q.** Which activity change, negative = inhibition does the source give for `Cc1ccc(NC(=O)c2c(NC(=O)C(F)(F)F)sc3c2CCCCC3)cc1` here?
**A.** Its activity change, negative = inhibition is -100%.

**Q.** Which activity change, negative = inhibition does the source give for `COCc1oc2ccc(NS(=O)(=O)c3ccc(C)cc3)cc2c1C(=O)OC` here?
**A.** Its activity change, negative = inhibition is -6.75%.

**Q.** Which activity change, negative = inhibition does the source give for `COc1cc2c(cc1OC)n(CC(=O)c1ccc(F)cc1)c(=O)n1nc(CCn3nc(C)cc3C)nc21` here?
**A.** The activity change, negative = inhibition was -100%.

**Q.** For `CCOc1ccc(N(C(C)C(=O)Nc2cc(Cl)ccc2OC)S(C)(=O)=O)cc1` (configuration not stated), which activity change, negative = inhibition is on record?
**A.** Its activity change, negative = inhibition is -100%.

**Q.** For `Cc1nn(CCCC(=O)NCc2ccccc2)c(=O)c2c1sc1ccccc12`, which activity change, negative = inhibition is on record?
**A.** The activity change, negative = inhibition was -100%.

**Q.** For `COc1ccc(C(=O)N2CCN(C(=O)COc3ccc(Br)cc3)CC2)cc1OC`, which activity change, negative = inhibition is on record?
**A.** The activity change, negative = inhibition was -100%.

**Q.** Which activity change, negative = inhibition does the source give for `CCCCOc1cccc(C(=O)N2CCN(CCc3ccncc3)CC2)c1` here?
**A.** Its activity change, negative = inhibition is -100%.

**Q.** For `CCCc1oc2ccc(NS(=O)(=O)c3ccc(OCC)cc3)cc2c1C(=O)OCC`, which activity change, negative = inhibition is on record?
**A.** The activity change, negative = inhibition was -100%.

**Q.** With `CC(C)S(=O)(=O)c1oc(-c2cccs2)nc1S(=O)(=O)c1ccc(F)cc1` as the compound, how does the Potency read?
**A.** The Potency was 1.47 µM (active).

**Q.** For `CCOc1ccccc1NC(=O)c1cn(C2CCCC2)c(=O)c2c1c1ccccc1n2C`, which activity change, negative = inhibition is on record?
**A.** The activity change, negative = inhibition was -100%.

**Q.** For `COc1cc(C2CC(=O)Nc3cc4c(cc32)OCCO4)cc(Br)c1OC` (configuration not stated), which activity change, negative = inhibition is on record?
**A.** Its activity change, negative = inhibition is -100%.

**Q.** For `Cc1cc(-c2ccc(S(=O)(=O)Nc3cccc(C)c3C)s2)on1`, which activity change, negative = inhibition is on record?
**A.** The activity change, negative = inhibition was -21.8%.

**Q.** Which activity change, negative = inhibition does the source give for `Cc1cc(C)c(-c2n[nH]c3c2C(c2ccccc2F)N(Cc2ccco2)C3=O)c(O)c1` (configuration not stated) here?
**A.** The activity change, negative = inhibition was -100%.

**Q.** For `CC(C(=O)NCc1cccc(Br)c1)n1ncn2cccc2c1=O` (configuration not stated), which activity change, negative = inhibition is on record?
**A.** The activity change, negative = inhibition was -100%.

**Q.** With `CCCC1=Nc2cc(C(=O)NC3CCCC3)ccc2Sc2ccc(C)cc21` as the compound, how does the activity change, negative = inhibition read?
**A.** The activity change, negative = inhibition was -100%.

**Q.** Which Potency does the source give for `CCN1CCOC(=O)C1CC(=O)Nc1cc(C)ccc1OC` (configuration not stated) here?
**A.** Its Potency is 13.1 µM (active).

**Q.** With `CCCS(=O)(=O)c1ncc(Cl)c(C(=O)Nc2c(C(=O)Nc3ccccc3)oc3ccccc23)n1` as the compound, how does the Potency read?
**A.** Its Potency is 2.33 µM (active).

**Q.** For `CCOc1ccc(Nc2nc(N)c(C(=O)c3ccccc3Cl)s2)cc1`, which activity change, negative = inhibition is on record?
**A.** The activity change, negative = inhibition was -100%.
